Source: PubChem (The Scripps Research Institute Molecular Screening Center)
DAX1 inh-1: DAX1 (NR0B1) inhibition, primary screen; inhibition, % at 6.8 µM; HEK293T StAR-luciferase reporter, SF-1/DAX-1 repression relief; hit rate 1.1% among 370,000;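 active = inhibition above the mean over all tested compounds plus 3 SD, cut at about 3.6% in these data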;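 also: 0% = DAX-1 cells with DMSO and 100% = cells lacking DAX-1 with DMSO; higher inhibition means more luminescence from relief of DAX-1 repression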
DAX1 inh-2: inhibits human nuclear receptor DAX1; P51843; HEK293 Gal4-DAX1 luciferase reporter, luminescence; inhibition, % at 6.75 µM; hit rate 0.99% among 340,000; AID 504766;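 active = inhibition above the mean over all tested compounds plus 3 SD, cut at about 4.2% in these data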;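 also: 0% = DAX1-transfected cells with DMSO and 100% = empty-vector control cells with DMSO; inhibition shows as a rise in luminescence from relieved DAX1 repression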
Target sequence (P51843 207-470 limits assumed): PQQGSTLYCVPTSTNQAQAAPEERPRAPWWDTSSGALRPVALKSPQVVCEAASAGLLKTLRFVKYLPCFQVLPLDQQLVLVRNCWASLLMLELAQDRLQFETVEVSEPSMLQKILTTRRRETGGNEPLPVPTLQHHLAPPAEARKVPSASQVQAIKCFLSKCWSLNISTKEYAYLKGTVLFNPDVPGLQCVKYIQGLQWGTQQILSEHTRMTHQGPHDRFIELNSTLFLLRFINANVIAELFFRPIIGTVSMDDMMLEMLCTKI
ssDAF12 agonist: activates DAF-12 receptor from parasite S. stercoralis. HEK293 ssDAF-12/GRIP1 lit1-tk-luc reporter, luminescence; % of 3 µM dafachronic acid response. activation, % at 6.8 µM. hit rate 1% among 370,000;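 active = activation above the mean over all tested compounds plus 3 SD, cut at about 0.9% in these data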;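 also: 0% = DMSO-only wells and 100% = 3 µM delta7-dafachronic acid wells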
hgDAF-12 ag: hgDAF-12 agonism, primary luciferase screen; HEK293 GAL4-hgDAF12 UAS-luciferase reporter, agonist luminescence; normalized to butyrate control; activation, % at 6.8 µM; hit rate 1.8% among 370,000; AID 687014;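 active = activation above a cutoff set at the mean of all screened compounds plus 3 SD, cut at about 10% in these data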;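 also: 0% = DMSO wells and 100% = sodium butyrate wells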
hcDAF12 agonist: activators of H. contortus DAF-12 nuclear receptor; HEK293 hcDAF-12 lit1-tk-luc reporter, luminescence; 0% DMSO, 100% Δ7-dafachronic acid; activation, % at 6.8 µM; hit rate 1.4% among 370,000;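 active = activation above the mean of all tested compounds plus 3 SD, cut at about 5.5% in these data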;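 also: 100% = response to 3 µM Δ7-dafachronic acid high control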
Starred values were filed as active, the others as inactive; x = not tested or not shown. Hits are enriched below; roughly 4.1% of the tested compounds scored in any of these assays.

SMILES	DAX1 inh-1	DAX1 inh-2	ssDAF12 agonist	hgDAF-12 ag	hcDAF12 agonist
Cc1nn(-c2ccccc2)c(N)c1-c1ccccc1	1	-1	1.0*	9	5
CCCCN(CC)CCNC(=O)c1cc2c(=O)n(C)c3ccccc3c2n1C	2	3	-1	3	5
CCOC(=O)CC[C@@H]1CC[C@]2(CCCN(C(=O)C3CCCCC3)C2)O1	0	x	-1	-3	1
O=C(Cn1nnc(-c2ccc(N3CCOCC3)cc2)n1)c1ccccc1	1	x	-1	1	-2
Cc1ccc(C2/C(=C(\O)c3c(C)nc4c(C)cccn34)C(=O)C(=O)N2CCN(C)C)o1 (centres undefined)	0	2	0	1	1
O=C(Cc1ccccc1Cl)Nc1nc2ccccc2[nH]1	0	0	0	2	6.0*
COC(=O)c1ccc(Cn2nnc3c(=O)[nH]c(C4CCCN(S(=O)(=O)c5ccc(C)cc5)C4)nc32)cc1 (centres undefined)	0	0	-1	-1	5.6*
COc1ccc2nc(NC(=O)CSCC(=O)Nc3cc(C)on3)sc2c1	4.2*	0	0	8	3
O=S(=O)(CC1NCc2cc(F)ccc21)NC1CCCC1 (centres undefined)	-1	x	-1	4	2
CCOc1ccc(C(=O)Nc2ccc3c(c2)OCCO3)cc1	2	-1	0	12*	5.9*
Cc1cc(NC(=O)CSc2nnc(-c3cccc(Cl)c3)o2)no1	0	1	-1	0	-3
COC(=O)CCC(=O)OC	0	4.4*	-1	0	2
COc1ccc(-c2ccc3c(n2)CCCN3S(=O)(=O)c2c(C)noc2C)cc1	-1	x	-2	-1	-1
COc1ccc(N=c2cc(-c3ccc(OC)cc3)oc3ccccc23)cc1	0	2	1.0*	8	0
CC(=O)NC(=S)Nc1sc2c(c1C#N)CCCCC2	2	2	0	12*	3
O=C(NCCc1ccccc1Cl)[C@@H]1CCCN1C(=O)[C@@H](NS(=O)(=O)c1ccc(F)cc1F)C1CCCCC1	-1	x	-1	-1	-2
CCN1CCN(C(=O)/C=C/c2ccc(C(C)C)cc2)CC1	0	0	-1	1	-1
CC(C)(C)c1ccc(C(=O)CC(=O)c2cc(Cl)ccc2O)cc1	0	0	-1	6	1
Cc1ccccc1NC(=O)NCCc1nc2ccccc2[nH]1	0	0	-1	-1	1
CCCCC1OC(CCc2ccccc2)CC2=C1C(=O)OC(C)(C)O2 (centres undefined)	0	x	-1	-1	1
COc1ccc(/C=C/C(=O)NCCc2nc3ccccc3[nH]2)cc1	-1	x	1.1*	2	1
N#Cc1cc2cc(Cl)ccc2[nH]c1=O	4.1*	x	-1	1	-1
CC(=O)Nc1sc(N/N=C\c2ccccc2Cl)nc1-c1cccs1	-1	0	-1	3	2
Cc1ccc(S(=O)(=O)C2(C(=O)Nc3ccc(C(C)C)cc3)CC2)cc1	0	-2	1.0*	8	-1
Cc1ccc(C2=NN(C(=O)CCC(=O)O)C(c3cccs3)C2)cc1 (centres undefined)	0	-1	-1	1	0
SMILES	DAX1 inh-1	DAX1 inh-2	ssDAF12 agonist	hgDAF-12 ag	hcDAF12 agonist
C=CCN(CC#Cc1ccc(C(F)(F)F)cc1)CC=C	0	x	-1	-4	3
NC(N)=N/N=C/c1ccc(OCc2ccc(Cl)cc2)cc1	1	-1	-1	13*	-1
C/C(=N\NC(=O)c1ccccc1C)c1ccc(NC(=O)c2cccs2)cc1	3	1	-1	12*	2
Oc1ccc(/C=N/NC(=S)NC2CC3CCC2C3)cc1 (centres undefined)	2	2	-1	8	1
Cc1ccc(S(=O)(=O)Nc2cc(C(=O)O)ccc2N2CCC(C)CC2)cc1C	1	x	-1	2	-1
Cc1nc(N)sc1-c1csc(Nc2cccc(O)c2)n1	0	0	0	1	1
CCOC(=O)Nc1ccc2c(c1)C(=NNC(N)=S)c1ccccc1-2	-5	-3	-2	-5	-3
COC(=O)[C@]12C[C@H](CC(=O)NCC34CC5CC(CC(C5)C3)C4)C(=O)N(Cc3ccccc3)C1=C[C@H](COCc1ccccc1)O[C@@H]2C	1	x	-2	0	-3
CCOC(=O)N1CCC(=NNc2nc3ccccc3s2)CC1	1	2	0	10	5.8*
